Experimental findings from paper PMC5540273 (PLoS ONE, 2017) are described below.

Structures are written as SMILES.
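Further: KINOMEscan kinase panel screen.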

This assay concerns T1, YSK4.
T1 construct: gene MAP3K19
The following applies: concentration: 1 μM,replicates: in singlicate; n = 1.
Consider `CN1CCN(CCNc2nc3cc(Oc4ccc(NC(=O)Nc5cc(C(F)(F)F)ccc5F)cc4)ccc3[nH]2)CC1.Cl.Cl` [GW768504], for which the “%Inh” value amounted to 10%.

As to `CN(c1ccccc1CNc1nc(Nc2ccc3c(c2)CC(=O)N3)ncc1C(F)(F)F)S(C)(=O)=O`, the “%Inh” value came to 91.4%.

For the compound `C[C@@H](Oc1cc(-n2cnc3ccc(-c4ccncc4)cc32)sc1C(N)=O)c1ccccc1Cl` [GSK483724], the “%Inh” value worked out at 68%.

As for `CC(=O)c1c(-c2ccncc2)[nH]c(-c2ccncc2)c1C` [GW493036], the “%Inh” value is given as 78%.

Consider `N#Cc1cccc(C(=O)NC2CCN(c3ccnc(Nc4ccc(F)cc4)n3)C2)c1` (stereo not shown) [GSK1379708], for which the “%Inh” value amounted to 16%.

As to `CS(=O)(=O)c1cccc(CNc2nc(Nc3ccc4c(c3)[C@@H]3C[C@@H]4CNC3=O)ncc2C(F)(F)F)c1`, the “%Inh” value turned out to be 98.5%.

For the compound `CCN1CCN(CCCC(=O)Nc2n[nH]c3nc(-c4ccc(O)cc4)c(Br)cc23)CC1` [SB-731579], the “%Inh” value is 85%.

Consider `Cc1ccc(Nc2ccnc(Nc3ccc4c(c3)CS(=O)(=O)C4)n2)cc1O.Cl` [GW579362], for which the “%Inh” value stood at 99.1%.

Take `C[C@@H](Oc1cc(-n2cnc3cc(-c4cnn(C)c4)ccc32)sc1C(N)=O)c1ccccc1Cl` [GSK580432]: the “%Inh” value stood at 97.8%.

Turning to `O=C1NCCc2[nH]c(-c3ccncc3)cc21`, the “%Inh” value came to 99.4%.

As for `c1ccc(Oc2ccc(Nc3ccnc4ccc(-c5ccccn5)cc34)cc2)cc1` [GW407034], the “%Inh” value amounted to 7%.

As to `NC(=O)Nc1sc(-c2ccc(F)cc2)cc1C(N)=O` [GW789449], the “%Inh” value came to 82%.

As for `COc1cccc(CNC(=O)NC2CCN(c3ccnc(Nc4cc(OC)c(OC)c(OC)c4)n3)C2)c1` (stereo not shown) [GSK1379765], the “%Inh” value amounted to 37%.

Turning to `COC(=O)c1cccc(NC(=O)NC2CCN(c3ccnc(Nc4cc(OC)c(OC)c(OC)c4)n3)C2)c1` (stereo not shown) [GSK1379767], the “%Inh” value is on record as 0%.

For `CC(=O)Nc1nc2cnc(Nc3cc(NC(=O)c4cccc(CC(C)(C)C#N)c4)ccc3C)nc2s1`, the “%Inh” value is on record as 40%.

For the compound `C[C@@H]1CNc2c(sc3ccc4nc(-c5ccncc5)ccc4c23)C(=O)N1`, the “%Inh” value is on record as 56%.

In the case of `Cl.Nc1n[nH]c2cc(-c3ccccn3)ccc12` [GSK2189892], the “%Inh” value was 5%.

On to `COc1cc2c(Nc3ccc(NC(=O)c4ccccc4)cc3)ncnc2cc1OCCCN1CCOCC1` [GSK301329], for which the “%Inh” value amounted to 12%.

For the compound `Cc1ccc2c(-c3ccnc(Nc4ccc(C(F)(F)F)cc4)n3)cnn2n1` [GW819776], the “%Inh” value was 43%.

For `CC(C)S(=O)(=O)N1CCN(Cc2ccc3c(c2)nc(NC(=O)c2ccsc2)n3C[C@H](O)c2ccccc2)CC1` [GW635815], the “%Inh” value is recorded as 90.6%.

On to `NC(=O)c1ccc(-c2cc3ncnc(SCC(=O)O)c3s2)cc1`, for which the “%Inh” value came to 63%.

As for `CCn1c(-c2nonc2N)nc2cncc(Br)c21` [SB-738004], the “%Inh” value was found to be 99.7%.

Regarding `O=C(NCC1CC1)c1ccc(-c2cc(C(=O)NC3CC3)ccc2F)cc1` [GW810445], the “%Inh” value is on record as 6%.

Take `COc1cc2ncn(-c3cc(OCC4CCCCC4)c(C(N)=O)s3)c2cc1OC` [GSK204559]: the “%Inh” value was 35%.

For `COc1cccc(OC)c1C(=O)Nc1cccc(-c2nn3ccccc3c2-c2ccnc(Nc3cccc(F)c3)n2)c1` [GSK361065], the “%Inh” value was 0%.

Regarding `COC(=O)Nc1nc2cc(Oc3ccc(NC(=O)Nc4cc(C(F)(F)F)ccc4Cl)cc3)ccc2[nH]1.Cl` [GW697465], the “%Inh” value is listed as 84%.

On to `Cl.Cl.NC[C@H](CC1CCCCC1)NC(=O)c1ccc(-c2ccnc3[nH]ccc23)s1` [GSK1581428], for which the “%Inh” value amounted to 99.7%.

Consider `CN1CCN(CCCNc2nccc(-c3c(-c4ccc(F)cc4)nn4cc(C(N)=O)ccc34)n2)CC1` [GW622475], for which the “%Inh” value is given as 14%.

As for `O=C(NOCC1CC1)c1cc(Br)c(F)c(F)c1Nc1ccc(I)cc1Cl`, the “%Inh” value was determined as 0%.

With `CC(=O)Nc1ccc(-c2cc3ncnc(SCC(=O)O)c3s2)cc1`, the “%Inh” value was 50%.

On to `OCCn1cc(-c2cnc3nnn(Cc4ccc5ncccc5c4)c3n2)cn1`, for which the “%Inh” value was determined as 0%.

Take `CCCC(=O)Nc1n[nH]c2ncccc12` [SB-601436]: the “%Inh” value is recorded as 0%.

`CN(c1ccc2c(c1)nc(NCc1ccc(F)cc1)n2C)c1ccnc(Nc2ccc(CS(C)(=O)=O)cc2)n1.Cl` [GW813244]: the “%Inh” value is on record as 99.3%.

As to `Cl.c1ccc(Oc2ccc(Nc3ccnc4cc(-c5ccc(CN6CCNCC6)o5)ccc34)cc2)nc1` [GW567142], the “%Inh” value turned out to be 30%.
